Screening data (PubChem BioAssay)
TGFb inhibitor – TGF-b pathway inhibition; HepG2 CAGA-GFP TGF-b/SMAD3 reporter, GFP fluorescence, 18 h; TGF-beta stimulated, 500 pg/mL final; Potency, µM (top dose mostly 46.1 µM), for the others: at the top dose activity, negative = inhibition, most hits filed as inhibitors; 410,000 compounds, 1.2% hits; further: on the % scale 0 is the no-effect control and ±100 the full control effect; nearly all actives have a fitted effect of over 65% in size
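Cell-based qHTS in HEPG2 carrying a CAGA-GFP Smad reporter; compounds added before 500 pg/mL final TGF-beta, 18 h incubation at 37 degrees C, GFP fluorescence quantified per cell by imaging cytometry.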
HepG2 viability – counter-screen for TGF-b inhibitors: cytotoxicity in HepG2 cells. HepG2 CAGA-GFP viability, ATP luminescence, 18 h. Potency, µM (top dose mostly 46.1 µM), for inactives: at the top dose activity change, negative = cytotoxicity, hits mostly cytotoxic. 410,000 compounds, 0.76% hits. AID 588856
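CellTiter-Glo luminescence gave cytotoxicity after 18 hours at 37 degrees C. The cells were HepG2 CAGA-GFP in 1% FBS DMEM, stimulated with 500 pg/mL TGF-beta after compound addition. %Activity was normalised to no-cell wells (complete cell-killing) and DMSO (no toxicity), and curves were fitted and classified.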
DT40 TDP1 no CPT – qHTS for Inhibitors of human tyrosyl-DNA phosphodiesterase 1 (TDP1): qHTS in cells in absence of CPT; Potency, µM (highest dose often 46.2 µM), without a hit: top-dose activity change, negative = growth inhibition, usual class: inhibitors; 420,000 compounds, 15% hits; DT40 Tdp1-/- hTDP1 cells, no CPT, ATP luminescence, 48 h; further: on the % scale 0 is the no-effect control and ±100 the full control effect; nearly all actives have a fitted effect of over 55% in size
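Growth of hTDP1-complemented DT40 Tdp1-knockout cells is measured by ATP luminescence after at least 48 hr compound exposure at 37 °C, with DMSO substituting for the 20 nM CPT used in the parallel screen.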
ATXN2 expr inh – reduces ATXN2 reporter expression in HEK-293 cells | HEK-293 ATXN2-luciferase reporter, luminescence, 24 h | Potency, µM (series often up to 57 µM), for the others: top-dose activity change, negative = inhibition, usual class: inhibitors | 360,000 compounds, 0.72% hits; further: on the % scale 0 is the no-effect control and ±100 the full control effect; nearly all actives have a fitted effect of over 55% in size
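ATXN2-luciferase reporter cells (luciferase flanked by upstream and downstream ATXN2 gene portions) were treated 24 h at 37 °C with compounds at up to 57 uM. SteadyGlo luminescence gave expression; GF-AFC fluorescence gave viability.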
TDP1 cell CPT – DT40-hTDP1 cell growth loss with CPT; chicken DT40 Tdp1-/-;hTDP1 cells + 20 nM CPT, ATP luminescence, 48 h; Potency, µM (doses to about 46.2 µM), inactives show top-dose activity change, negative = growth inhibition, usual class: inhibitors; 420,000 compounds, 12% hits; AID 686979; further: on the % scale 0 is the no-effect control and ±100 the full control effect; nearly all actives have a fitted effect of over 55% in size
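Cell growth measured by CellTiter-Glo luminescence after a minimum 48 h, 37 C compound exposure with 20 nM CPT in Tdp1-knockout DT40 cells stably expressing hTDP1, seeded 400/well; qHTS titration format.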
S2 tox – reduces viability in counter-screen for ATXN expression inhibitors. S2 cells (HEK-293 line with an ATXN2-luciferase reporter) viability, CellTiter-Fluor protease fluorescence, 24 h. AID 651635. 400,000 compounds, 0.49% hits. Potency, µM (top dose mostly 56.7 µM), actives largely listed as cytotoxic; further: nearly all actives have a fitted effect of over 40% in size
The depositor's hits bear a star; i = inactive; u = inconclusive; x = no result shown; [ ] = another dose, or the depositor's remark. A selection: hits, their analogues and other compounds. The true share with any hit is near 17%. The call rests on the fitted dose curve; in most records, active means well fitted curve in the direction sought with a large enough effect; inconclusive means small, poorly fitted or top-dose-only effect, or another doubt; inactive means no such curve, though single readings can be large; an effect the other way counts as inactive or inconclusive. Potency means the concentration at half of the fitted maximal effect.

SMILES	TGFb inhibitor	HepG2 viability	DT40 TDP1 no CPT	ATXN2 expr inh	TDP1 cell CPT	S2 tox
C=C1CC23C[C@H]4[C@@H]5[C@@]6(C)C[C@H](OC(=O)c7ccccc7)[C@@H](OC(C)=O)[C@]57[C@@H]2[C@@H](OC(C)=O)[C@H]1[C@@H](O)[C@H]3[C@H]7N4C6	x	x	x	x	x	i
COc1ccc(OC)c2c(/C=C/c3ccc(N(C)C)cc3)ccnc12	0%	9%	6.3µM*	x	10µM*	x
COC(=O)c1ccccc1NC(=O)CSc1nc(-c2ccccc2)cc(C(F)(F)F)n1	4%	4%	u	2%	u	i
COc1cccc(C(=O)NCC(c2ccc(N(C)C)cc2)N2CCc3ccccc32)c1 (centres undefined)	-31%	-40%	u	x	8.2µM*	x
COc1cc(/C=N/Nc2nc3ccccc3[nH]2)ccc1O	-29%	-18%	4.6µM*	48%	6.5µM*	i
COc1cc(NC(=O)CSc2nc3[nH]ncc3c(=O)n2-c2ccccc2)cc(OC)c1OC	-4%	-20%	26µM*	x	u	i
COc1ccc(C(=O)NCC(c2ccc(N(C)C)cc2)N2CCc3ccccc32)cc1OC (centres undefined)	-16%	-26%	6.5µM*	x	5.2µM*	x
Cc1nn(-c2ccccc2)c(N2CCCC2)c1/C=N/NC(=O)c1cc(-c2ccccn2)nc2ccccc12	3%	0%	12µM*	-5%	21µM*	i
CCOC(=O)c1ccc(NC(=O)c2c(NCc3cccc(OC)c3OC)sc3c2CCC3)cc1	-16%	-21%	21µM*	-6%	15µM*	u
CCOC(=O)C1CCCN(C(=O)c2[nH]c(C(F)(F)F)nc2-c2ccccc2)C1 (centres undefined)	2%	-44%	1%	3%	1%	i
CCC(C)NC(=O)CCCn1c(=O)c2cccn2c2ccccc21 (centres undefined)	-9%	-22%	-10%	8%	-28%	i
CC(=O)N1CCC(C(=O)N2CCN(S(=O)(=O)c3ccc(F)cc3)CC2)CC1	-15%	10%	18µM*	4%	0%	i
COc1cccc(/C=N/NC(=O)c2ccc(OCc3cccc(Br)c3)cc2)c1	6%	-38%	u	-10%	u	i
COc1ccccc1Nc1nc(-c2ccccc2)nc2ccccc12	-2%	-27%	u	x	u	i
COc1ccc(CNC(=O)C2CCN(S(=O)(=O)c3ccc4c(c3)CC(C)N4C(=O)C3CC3)CC2)cc1 (centres undefined)	-27%	-3%	7%	-10%	1%	i
COc1ccccc1N1CCN(S(=O)(=O)c2ccc3c(c2)CCCN3C(C)=O)CC1	u	-29%	u	0%	u	i
COc1cccc(CNC(=O)c2ccc(CS(=O)(=O)Cc3ccccc3C)o2)c1	0%	6%	23µM*	-19%	29µM*	i
CCCOc1ccc(-c2nonc2NC(=O)c2oc3ccc(C)cc3c2C)cc1OCCC	0%	-5%	u	-6%	9.2µM*	i
CC(=O)Nc1ccc(NC(=O)c2ccc(N(C)S(=O)(=O)c3ccc(C)cc3)cc2)cc1	-2%	-25%	-6%	-13%	-9%	i
C=CCn1c(=O)/c(=C/c2ccc(Cl)cc2)s/c1=C(\C#N)c1nnc2n1CCCCC2	0%	-38%	6.5µM*	u	21µM*	u
COc1ccccc1C(CC(=O)Nc1ccc(Cl)cc1)c1ccc(OC(C)C)cc1 (centres undefined)	3%	-14%	u	1%	16µM*	i
Cc1ccc(NC(=O)CSc2nnc(-c3ccncc3)o2)cc1C	-3%	-8%	0%	-8%	9%	i
CCOc1ccccc1CNC(=O)CCn1c(=O)c2cccn2c2ccc(F)cc21	-13%	-8%	16µM*	x	u	x
Cc1nn(C)c(=O)c(N)c1-c1cc(-c2ccc(Cl)c(Cl)c2)n[nH]1	1%	-11%	6.5µM*	-20%	13µM*	i
CN(C(=O)COC(=O)COc1ccc(N(C)S(=O)(=O)c2ccc(Cl)cc2)cc1)c1ccccc1	-3%	-7%	u	x	-7%	i
SMILES	TGFb inhibitor	HepG2 viability	DT40 TDP1 no CPT	ATXN2 expr inh	TDP1 cell CPT	S2 tox
Cc1ccc(NC(=O)Cn2c(=O)oc3cc(S(=O)(=O)N4CCCCC4)ccc32)c(C)c1	u	-1%	8.2µM*	u	6.5µM*	u
CCN(CC)c1ccc(/C=N/Nc2nc3ccccc3[nH]2)cc1	3%	-2%	4.6µM*	x	3.3µM*	5.6µM*
CC1=NN(C(=O)Cc2ccc([N+](=O)[O-])cc2)C(O)(c2ccccc2)C1 (centres undefined)	-1%	5%	5.2µM*	-1%	4.1µM*	i
O=C(CCNC(=O)c1ccccc1Cl)Nc1cccc(S(=O)(=O)N2CCCC2)c1	-9%	0%	3%	-2%	-1%	i
CCc1cccc(CC)c1NC(=O)N1Cc2[nH]nc(NC(=O)c3ccc(N4CCN(C)CC4)cc3)c2C1	x	x	x	-1%	x	x
Cc1ccc(CCNC(=O)Cn2ccc3cc(S(=O)(=O)N4CCCC4)ccc32)cc1	3%	1%	23µM*	-13%	u	u
CN(C)/[N+]([O-])=N/Oc1ccc([N+](=O)[O-])cn1	0%	-7%	x	x	x	x
CSc1ccccc1NC(=O)CN(C)C(=O)c1ccc(NC(=O)c2cccs2)cc1	-2%	1%	u	x	u	i
CN1CCc2c1nc1ccccc1c2N (tested in a mixture with another compound)	2%	-3%	0%	-15%	12%	u
COC(=O)Nc1ccc2[nH]cc(CCNC(C)=O)c2c1	x	x	-25%	x	u	x
CCc1cc(=O)oc2c(C)c3c(cc12)CN(CCc1ccccc1OC)CO3	29%	-23%	21µM*	-15%	-41%	x
Cc1cccc(NC(=O)/C=C/c2ccc(Cl)cc2)n1	0%	-35%	18µM*	49%	u	i
CCOC(=O)C1NN=C(C(=O)c2ccc(C)cc2)C1c1ccc(C)cc1 (centres undefined)	2%	1%	21µM*	5%	18µM*	i
COc1ccccc1N1CCN(CCCNC(=O)c2cnn(-c3cccc(Cl)c3)c2C2CCN(C(=O)OC(C)(C)C)CC2)CC1	13µM*	13µM*	7.3µM*	x	9.2µM*	x
Cc1ccc(C(=O)NCC(c2cccs2)S(=O)(=O)c2cccs2)cc1C (centres undefined)	u	-2%	21µM*	-11%	12µM*	i
